# Test system: HL-1
# Assay: protection of cardiomyocytes from stress damage, SAR follow-up, cell-based, panel, H9c2 and HL-1, ATP luminescence, set 2 (AID 651871);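 further: cells exposed to stressor for 2 h before ATP readout; reference of the scale not given here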
# Settings: H9c2/HL-1 cardiomyocytes, 2-deoxyglucose stress, with 2-deoxyglucose, run 4, at 19.8 µM (top of the series)
compound,measurement,value
COc1ccc2c(c1OC)C(=O)N1c3ccccc3C(=O)N(Cc3cccc(Cl)c3Cl)C21 (stereo unspecified),activity (protection/inhibition),48.1%

# Reference: PubChem BioAssay AID651871 (Sanford-Burnham Center for Chemical Genomics, 2012)
